Measured values as given in the supplement of paper PMC6555819.

Tested on: VDR:RXRa (NR concentration 270 nM, RXRa partner concentration 90 nM)
Assay: PBM binding z-score (relative to random genomic background probes); higher = stronger binding; sequences stand for … in GC…GCGATTGACAGCGTAGAATGAAGG
Method: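 Protein-binding microarray (Agilent 4x180K custom design, double-stranded 60-nt probes: 5' GC cap, 34-nt variable region, 24-nt constant primer region; full probe sequence given). Purified or IVT nuclear receptor:RXRα heterodimers (3:1 NR:RXRα, mostly 270:90 nM) or homodimers were incubated for 1 h in PBS with 2% milk and no ligand, then detected with Alexa488 antibodies. Fluorescence from o1-orientation probes (~5 replicates averaged) was converted to z-scores against 500 random hg19 background probes. Variable regions are seed direct-repeat (DR0–DR5) sites, all their single-nucleotide variants and half-site ablations.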

Row | Sequence | PBM binding z-score
1 | TTACCAAGGTGAAGGTCGTTGAACCCTCTGTAGA | 3.04
2 | CATCCTAGGTCAGGGCCAGTATAGGAGGAACGTT | 0.731
3 | ACTATTAGTTGACTCAGGGCAACCGATACGACGC | 0.825
4 | CCTACTGGGCCAAGGTCAGTGATCAGTCAAAGCA | 0.692
5 | CCTGTTAGTTGACCATAAGGGCAACCGAAGCTCG | 0.474
6 | TCATATAGGTAATACAGGTGAGAGTCGGCATCTA | 0.85
7 | AGTCAGAGTTCACTAGGTAACGTAAGATTCAGCT | 4.82
8 | CAAACTAGGTCACAGAGGTCAAAATCCGTGCGTA | 7.91
9 | CCTATCAGGCCAATCTGGGTCACTCAAGGCTTGA | 0.878
10 | ATATGTCGGTTATCGGGTCATTCAGTTTGCGCAT | 4.84
11 | GGAACGAGGGCGAGTTGATAGCAGAGTTTGATGG | -0.000397
12 | ACAGACAGTTGATGAAGGTAACTCAGGCTATCAT | 0.101
13 | ATAATGAGGTTATACGTAGATCAGGGAAGAAAGT | 1.95
14 | CTACCAAGGTGAACAAGGTCGTTGAATACTATTC | 5.99
15 | CCTAATGGGCCAAAGGTCATTGATTCCAATGCTC | 4.64
16 | CCTCGGAGGACAGAAGGTGAGAGCTGTCCGCTTT | -0.483
17 | TAGCCTAGGTCATGCGGGCCAGTAGAGTGTCGGC | 2.95
18 | TCGAGTAGGTTAGGGGAATTCAGAATGGCGTCGA | -0.154
19 | CCTTCTGGGCCACGAAAGGTCATTGATTCAGTGA | 4.28
20 | CGAACTAGGTCAAGGACAGTGACTCTCCGCACGC | 1.19

Row | Sequence | PBM binding z-score
21 | TATACAGGGTCAAAAGCCAGAGTACGAATGTCGA | 4.1
22 | ACTAGCAGGCCAAGTTTGGGTCACGCAAACAAAG | 1.36
23 | ATCTCTAGGTAACAAATTCAGTGAAAGAGAGGAC | 0.375
24 | ACAGACAGGTGGTGAAGGTAACTCAGGCTATCAT | -0.0297
25 | ACTCGGAGTACAAAGGTCAGAGCTACGCCAGTGA | 3.59
26 | AGCACGAGGGCACGCTGAGTTGATAGCAGAGTAG | 2.17
27 | GGAACGAGGGCAAAGCTGATAGCATCTGTCGACG | 0.367
28 | CCTACTGGGCCATCAGGTCATTAATATCAACGTT | 1.49
29 | AGCATGAGGTTAAGATCAGGGAAACAGAATACAT | 1.36
30 | GCATATAGGTAAGACAAGGTGAAAGTCCGATTGT | 0.0453
31 | AGAATGAGGTTACCATAGATCAGGGAAACGCTTG | 0.941
32 | CCTATCAGTTGACCATAAGGGCAACCGAAGCTCG | 0.912
33 | GGAACTAGGGCATTCGAGTTGATAGCATGGCGAT | 1.23
34 | CGAGCTAGGTCATTGACAGGACAGTGAATAGTAA | 2.04
35 | CCGACTGGGGCAAAGGTTACCGTACTCAGTACGA | 1.39
36 | AGAATGAGGTTACCAAAGACCAGGGAAACGCTTG | 1.32
37 | GCTATTAGTTGAAAGGGCAGCCGAATGATTCTCG | 0.0527
38 | CGAACTAGGTCATTGACAGGACAGAGAATAGTAA | 2.18
39 | TCATATAGGTAAAGGTGAAAGTGGAACGATATGA | 1.05
40 | CCTACTCGGCCACGAAAGGTCATTGATTCAGTGA | 4.1
